Data from PubChem BioAssay.
Activity calls are given as the source filed them.

Assays:
[1] = system: Plasmodium falciparum Sir2 (PF13_0152, Sir2A); experiment: pfSir2 binders on small-molecule microarrays, primary screen, biochemical, small-molecule microarray, 635 nm fluorescence (AID 1098); details: small-molecule microarray binding, fluorescence 635 nm; higher = more signal;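 also: score merges spot fluorescence intensity with its signal-to-noise ratio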
[2] = small-molecule microarray binders of probe aDKK1, primary screen, biochemical, biotinylated probe, 635/667 nm fluorescence (AID 1099); details: higher = more signal;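 also: score merges 667nm spot fluorescence with signal to noise across triplicate slides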
[3] = small-molecule microarray binders of probe aCHRDL2, primary screen, biochemical, biotinylated probe, 635/667 nm fluorescence (AID 1100); details: higher = more signal
[4] = splicing luciferase reporter signal modulators, primary screen, spliceosome inhibition project, cell-based, HEK293, splice +/- reporter (AID 1101); details: luminescence, 24 h, higher = more signal, called active from +8 up or from −8 down;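 also: HEK293 cells carrying a splicing-competent luciferase reporter gene; test concentration not given here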
[5] = biological target: Fibroblast growth factor 10 (Homo sapiens) (UniProt O15520); experiment: FGF10 binders on small-molecule microarrays, primary screen, biochemical, small-molecule microarray, 635 nm fluorescence (AID 1102); details: FGF10 binding, fluorescence 635 nm, higher = more signal
[6] = system: glycogen synthase kinase-3 (GSK3A per assay name; protocol says GSK3B); experiment: GSK3 binders on small-molecule microarrays, primary screen, biochemical, small-molecule microarray, 635 nm fluorescence, GSK3A (AID 1103); details: small-molecule microarray binding, fluorescence 635 nm; higher = more signal; also: the record names both GSK3A and GSK3B
[7] = biological target: Epidermal growth factor receptor (Homo sapiens) (UniProt P00533); experiment: EGFR binders on small-molecule microarrays, primary screen, biochemical, small-molecule microarray, 635 nm fluorescence (AID 1104); details: EGFR binding, higher = more signal;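 also: score merges 667 nm emission intensity with spot signal to noise over triplicate slides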
[8] = biological target: Follistatin-related protein 3 (Homo sapiens) (UniProt O95633); experiment: FSTL3 binders on small-molecule microarrays, primary screen, biochemical, small-molecule microarray, 635 nm fluorescence (AID 1105); details: FSTL3 binding, higher = more signal;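 also: score merges emission near 667 nm and signal to noise per printed spot across three slides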
[9] = biological target: Dickkopf-related protein 1 (Homo sapiens) (UniProt O94907); experiment: DKK1 binders on small-molecule microarrays, primary screen, biochemical, small-molecule microarray, 635 nm fluorescence scan (AID 1106); details: DKK1 binding, higher = more signal;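 also: score merges emission near 667 nm with signal to noise over three replicate slides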
[10] = system: Inhibin beta A chain (activin A); experiment: INHBA (activin A) binders on microarrays, primary screen, biochemical, small-molecule microarray, 635 nm fluorescence scan (AID 1107); details: small-molecule microarray binding, higher = more signal;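 also: mouse activin A protein probed at 4.33 µg/mL on printed slides; score merges bound-protein fluorescence near 667 nm with spot signal-to-noise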
[11] = system: Human papillomavirus type 1a protein E7 (residues 44-93); experiment: HPV1a E7 fragment binders on microarrays, primary screen, biochemical, small-molecule microarray, residues 44-93, 635 nm fluorescence (AID 1108); details: small-molecule microarray binding, fluorescence 635 nm; higher = more signal;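 also: E7 fragment applied at 1 µg/mL in TBST for 1 h at 4 C; score combines spot fluorescence with its signal to noise ratio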
[12] = modulators of HCV replicon luciferase signal, primary screen, HCV replication inhibitor project, Huh7 cells, luciferase reporter (AID 1109); details: 48 h, higher = more signal;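 also: huh7 hepatoma cells harbouring a luciferase neomycin HCV replicon reporter; luciferase luminescence as measure of HCV replicon replication; test concentration not given here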
[13] = biological target: Left-right determination factor 2 (Homo sapiens) (UniProt O00292); experiment: LEFTY2 binders on small-molecule microarrays, primary screen, biochemical, small-molecule microarray, 635 nm fluorescence scan (AID 1110); details: LEFTY2 binding, higher = more signal
[14] = biological target: Calmodulin-1 (Homo sapiens) (UniProt P0DP23); experiment: CALM1 binders on microarrays, EGTA buffer, profiling panel, biochemical, small-molecule microarray, Cy5-labelled CALM1 (AID 1111); details: Cy5-CALM1 binding fluorescence, higher = more signal;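 also: labelled calmodulin applied in Tris saline Tween buffer holding calcium plus EGTA and DTT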
[15] = biological target: Calmodulin-1 (Homo sapiens) (UniProt P0DP23); experiment: calcium-bound CALM1 binders on microarrays, profiling panel, artefact control for SMM control-protein annotation, biochemical, small-molecule microarray, Cy5-labelled CALM1, plus calcium (AID 1112); details: Cy5-CALM1 binding fluorescence, higher = more signal;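 also: score merges spot fluorescence with signal to noise from triplicate slides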
[16] = small-molecule microarray binders of probe aWnt5a, primary screen, biochemical, biotinylated probe, 635/667 nm fluorescence (AID 1113); details: higher = more signal;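 also: score merges 667 nm fluorescence intensity with signal-to-noise per printed feature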
[17] = small-molecule microarray binders of probe aShh, primary screen, biochemical, biotinylated probe, 635/667 nm fluorescence (AID 1114); details: higher = more signal;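 also: probe is biotin-labelled aShh protein from a stem cell growth factor screen; measures binding of labelled protein to compounds printed on the slide; score merges feature fluorescence at 667 nm with signal-to-noise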
[18] = small-molecule microarray binders of probe aNog, primary screen, biochemical, biotinylated probe, 635/667 nm fluorescence (AID 1115); details: higher = more signal;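 also: probe is biotinylated aNog protein used at 0.15 µg/mL for 1 h at 4 C; z-score combines 667 nm fluorescence of each spot with its signal to noise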
[19] = biological target: Torsin-1A-interacting protein 1 (Homo sapiens) (UniProt Q5JTV8); experiment: LAP1 binders from COS7 cell lysate, primary screen, small-molecule microarray, 635/667 nm fluorescence (AID 1116); details: COS7-hLAP1 lysate binding, 635 nm fluorescence, higher = more signal
[20] = biological target: Alpha-bungarotoxin (Bungarus multicinctus) (UniProt P60615); experiment: alpha-bungarotoxin binders on microarray, profiling panel, artefact control for SMM control protein annotation, biochemical, small-molecule microarray, Alexa647 label, 635/667 nm fluorescence (AID 1117); details: alpha-BTX-A647 binding fluorescence, higher = more signal
Sequence of Alpha-bungarotoxin (Bungarus multicinctus) (P60615 whole entry, looked up): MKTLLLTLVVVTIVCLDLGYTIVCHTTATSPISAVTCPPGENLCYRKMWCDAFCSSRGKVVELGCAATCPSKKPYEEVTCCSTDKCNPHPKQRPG

Sequence of Left-right determination factor 2 (Homo sapiens) (O00292 whole entry, looked up): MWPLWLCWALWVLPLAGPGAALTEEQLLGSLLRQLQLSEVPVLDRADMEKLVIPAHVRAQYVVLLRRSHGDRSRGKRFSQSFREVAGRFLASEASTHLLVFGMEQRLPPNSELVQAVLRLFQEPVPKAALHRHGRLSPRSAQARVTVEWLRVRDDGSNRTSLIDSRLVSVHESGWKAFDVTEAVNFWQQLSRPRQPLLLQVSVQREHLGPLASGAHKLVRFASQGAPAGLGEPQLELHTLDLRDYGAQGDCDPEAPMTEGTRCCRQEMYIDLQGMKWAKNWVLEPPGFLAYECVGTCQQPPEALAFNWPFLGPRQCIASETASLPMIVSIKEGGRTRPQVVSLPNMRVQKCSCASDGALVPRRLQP
Sequence of Epidermal growth factor receptor (Homo sapiens) (P00533 whole entry, looked up): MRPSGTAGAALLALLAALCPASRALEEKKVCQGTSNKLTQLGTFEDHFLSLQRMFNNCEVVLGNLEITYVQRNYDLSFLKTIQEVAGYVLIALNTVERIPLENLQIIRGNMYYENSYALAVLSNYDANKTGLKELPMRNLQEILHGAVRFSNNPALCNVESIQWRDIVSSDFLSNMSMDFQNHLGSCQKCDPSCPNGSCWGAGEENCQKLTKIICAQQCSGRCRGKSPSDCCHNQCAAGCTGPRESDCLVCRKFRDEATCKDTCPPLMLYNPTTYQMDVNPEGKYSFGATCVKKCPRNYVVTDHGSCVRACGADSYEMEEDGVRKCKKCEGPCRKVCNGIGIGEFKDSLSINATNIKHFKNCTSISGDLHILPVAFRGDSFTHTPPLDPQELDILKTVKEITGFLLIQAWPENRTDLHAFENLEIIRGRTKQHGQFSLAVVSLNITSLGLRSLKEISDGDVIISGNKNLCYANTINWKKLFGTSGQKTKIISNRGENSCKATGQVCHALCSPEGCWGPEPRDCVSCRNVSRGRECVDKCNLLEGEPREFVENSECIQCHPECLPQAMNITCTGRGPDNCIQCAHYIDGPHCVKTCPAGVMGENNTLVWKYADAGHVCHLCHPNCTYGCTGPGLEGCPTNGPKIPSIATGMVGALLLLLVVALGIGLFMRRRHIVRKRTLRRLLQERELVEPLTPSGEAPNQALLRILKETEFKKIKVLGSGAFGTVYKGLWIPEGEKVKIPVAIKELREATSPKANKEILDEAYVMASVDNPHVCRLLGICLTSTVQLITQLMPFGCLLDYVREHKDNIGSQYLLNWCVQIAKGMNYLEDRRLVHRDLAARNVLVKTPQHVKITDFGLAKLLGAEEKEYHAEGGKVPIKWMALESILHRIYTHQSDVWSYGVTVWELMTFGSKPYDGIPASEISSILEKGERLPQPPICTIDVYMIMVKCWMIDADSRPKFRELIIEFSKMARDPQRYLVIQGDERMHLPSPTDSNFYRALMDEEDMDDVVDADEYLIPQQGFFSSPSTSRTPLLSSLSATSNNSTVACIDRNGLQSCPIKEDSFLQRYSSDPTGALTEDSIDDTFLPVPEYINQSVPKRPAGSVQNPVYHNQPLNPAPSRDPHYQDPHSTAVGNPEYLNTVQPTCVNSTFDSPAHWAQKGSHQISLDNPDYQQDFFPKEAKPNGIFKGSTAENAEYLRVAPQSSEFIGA
Sequence of Fibroblast growth factor 10 (Homo sapiens) (O15520 whole entry, looked up): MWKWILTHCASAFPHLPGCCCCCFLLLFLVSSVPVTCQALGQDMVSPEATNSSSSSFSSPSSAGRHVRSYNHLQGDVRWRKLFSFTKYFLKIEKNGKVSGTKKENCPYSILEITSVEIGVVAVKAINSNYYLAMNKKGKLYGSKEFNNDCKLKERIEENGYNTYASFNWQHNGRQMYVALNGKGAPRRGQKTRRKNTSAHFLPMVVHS
Sequence of Dickkopf-related protein 1 (Homo sapiens) (O94907 whole entry, looked up): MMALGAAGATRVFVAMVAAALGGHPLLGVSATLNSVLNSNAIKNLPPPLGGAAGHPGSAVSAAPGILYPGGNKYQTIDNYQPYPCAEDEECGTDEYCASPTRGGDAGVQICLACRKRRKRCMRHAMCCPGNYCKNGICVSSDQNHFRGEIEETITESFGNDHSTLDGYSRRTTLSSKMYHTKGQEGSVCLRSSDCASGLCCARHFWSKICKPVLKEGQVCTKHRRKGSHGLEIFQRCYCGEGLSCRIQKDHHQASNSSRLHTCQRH
Sequence of Follistatin-related protein 3 (Homo sapiens) (O95633 whole entry, looked up): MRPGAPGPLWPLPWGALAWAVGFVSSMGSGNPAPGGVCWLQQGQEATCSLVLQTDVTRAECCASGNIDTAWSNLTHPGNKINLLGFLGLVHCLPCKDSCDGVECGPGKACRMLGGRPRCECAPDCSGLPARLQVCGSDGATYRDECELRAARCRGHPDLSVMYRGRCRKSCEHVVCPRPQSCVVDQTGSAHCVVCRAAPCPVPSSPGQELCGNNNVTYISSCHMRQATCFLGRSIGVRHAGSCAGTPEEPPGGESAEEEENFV
Sequence of Torsin-1A-interacting protein 1 (Homo sapiens) (Q5JTV8 whole entry, looked up): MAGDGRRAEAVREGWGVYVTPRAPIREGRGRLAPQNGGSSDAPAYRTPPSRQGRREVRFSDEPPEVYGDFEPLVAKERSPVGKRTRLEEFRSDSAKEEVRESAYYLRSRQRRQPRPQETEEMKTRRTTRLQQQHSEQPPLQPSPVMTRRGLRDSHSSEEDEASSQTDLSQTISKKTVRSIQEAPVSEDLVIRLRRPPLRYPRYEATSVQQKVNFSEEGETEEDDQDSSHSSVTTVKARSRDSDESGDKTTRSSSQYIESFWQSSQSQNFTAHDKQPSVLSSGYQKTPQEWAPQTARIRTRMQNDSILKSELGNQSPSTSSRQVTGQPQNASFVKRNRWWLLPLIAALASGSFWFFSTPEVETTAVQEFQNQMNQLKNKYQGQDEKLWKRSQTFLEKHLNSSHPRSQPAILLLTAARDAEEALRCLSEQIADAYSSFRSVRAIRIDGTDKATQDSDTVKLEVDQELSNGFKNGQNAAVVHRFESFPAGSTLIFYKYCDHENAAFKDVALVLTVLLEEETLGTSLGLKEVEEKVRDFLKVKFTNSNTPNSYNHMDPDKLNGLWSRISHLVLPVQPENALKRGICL

Structure (SMILES)	composite z-score [1]	composite z-score [2]	composite z-score [3]	z-score [4]	composite z-score [5]	composite z-score [6]	composite z-score [7]	composite z-score [8]	composite z-score [9]	composite z-score [10]	composite z-score [11]	z-score [12]	composite z-score [13]	composite z-score [14]	composite z-score [15]	composite z-score [16]	composite z-score [17]	composite z-score [18]	composite z-score [19]	composite z-score [20]
O=C1C[C@@H](O)[C@@H](O)[C@@H]2[C@@H]3C(=O)N(C4CCCCC4)C(=O)[C@@H]3CC[C@H]12	0.523	-0.376	-0.711	0.804 (inactive)	0.438	0.919	0.634	0.553	0.718	-0.294	0.717	-0.0951	0.456	-0.0292	-0.57	-0.114	-0.309	0.0051	0.473	-0.0214
CCOc1ccc(N2C(=O)/C(=C/C=C/c3ccccc3OC)S(=O)(=O)C2c2cccc([N+](=O)[O-])c2)cc1 (stereo not given)	-0.379	0.0757	0.42	1.04 (inactive)	0.226	0.342	0.549	0.393	0.218	0.61	-0.432	-2.17	0.49	1.27	0.545	0.0017	-0.2	0.0373	0.351	0.321
Cc1cc2c(c(=O)o1)[C@H](O)[C@H]1O[C@H]1C2=O	0.412	-0.178	-0.245	-0.331 (inactive)	0.88	0.191	0.0205	-0.139	-0.0438	0.623	-1.5	-2.16	0.761	-0.766	-1.38	-0.208	0.0048	-0.359	0.17	0.0658
CCCNC(=O)OC[C@H]1O[C@H](CCON=C2[C@H]3CCn4c(=O)n(-c5ccccc5)c(=O)n4[C@H]3[C@H](O)[C@@H]3O[C@H]23)C=C[C@@H]1Oc1ccc(OC)cc1	0.357	-0.139	-0.182	-0.374 (inactive)	0.2	0.343	-0.0629	0.493	0.378	0.103	0.252	-4.4	0.292	-1.01	-0.661	-0.0944	0.0062	-0.124	-0.0551	0.134
COC(=O)[C@H](C)NC(=O)CCC1CC(OC(=O)NCc2cccc3ccccc23)CC2(CCCC(COC(=O)NCCc3ccc(Cl)cc3)O2)O1 (stereo not given in full)	-0.0744	-0.299	-0.444	-0.875 (inactive)	0.794	0.69	0.381	0.494	0.302	-0.131	0.953	-1.05	0.451	0.866	-0.0789	-0.0075	-0.138	-0.213	0.33	0.171
CS(=O)(=O)CCOC(=O)C1=CC(CCCO)=CC(c2cccs2)N(Cc2cccc(OC(F)(F)F)c2)C=C1C(=O)OCCS(C)(=O)=O (stereo not given)	0.811	0.674	0.742	0.538 (inactive)	0.739	0.873	-0.37	0.14	-0.06	0.915	0.729	-2.77	-0.224	2.31	1.36	0.055	0.261	-0.0554	1.88	1.6
CC(=O)OC[C@H]1O[C@H](CCON=C(C)CCN2CCc3nc(-c4ccccc4)c(-c4ccccc4)cc3C2)C=C[C@@H]1OC(C)=O	0.323	-0.154	0.101	0.82 (inactive)	-0.422	0.102	0.392	0.189	0.222	1.16	1.26	-1.58	0.0439	-0.205	-0.174	-0.0748	-0.0425	-0.273	0.624	1.57
N#Cc1ccc(NN2C(C(O)c3cccc4ccccc34)C=CC3C(=O)N(c4ccccc4)C(=O)C32)cc1 (stereo not given)	0.582	0.687	1.14	1.27 (inactive)	0.899	0.676	0.316	0.898	-0.203	0.478	1.48	0.148	0.221	1.74	0.164	0.139	0.23	0.837	0.365	1.09
COc1ccc([Si](C)(C)[C@@H]2[C@@H](CC(=O)N3CCC[C@H]3CO)O[C@]3(C(=O)N(Cc4cccc(N5CCC5=O)c4)c4ccccc43)[C@H]2C)cc1	1.71	-0.264	0.363	-0.399 (inactive)	0.118	0.773	0.144	0.7	0.726	0.245	1.4	-2.1	0.162	0.504	-0.098	-0.0236	0.199	0.15	0.989	1.44
COc1cccc([C@H]2Oc3ccc(OC)cc3C(=NOC(C)CN3CCCc4nc(C)c(C)cc43)[C@@H]2O)c1 (stereo not given in full)	-0.403	-0.207	-0.335	-0.467 (inactive)	0.474	0.827	0.746	0.0288	0.492	-0.109	-0.508	-1.12	0.37	-0.789	-0.582	-0.0286	0.151	-0.135	0.74	-0.618
CCOC(=O)[C@H](Cc1ccccc1)NC(=O)CCC1CC(OC(=O)NCCc2ccc(F)cc2)CC2(CCCC(COC(=O)NCC(c3ccccc3)c3ccccc3)O2)O1 (stereo not given in full)	0.892	-0.273	-0.368	0.378 (inactive)	0.617	0.729	0.374	0.979	0.898	-0.235	1.33	0.0395	0.414	0.53	-0.658	-0.124	-0.0146	-0.0496	2.49	0.0051
